# Measured values from PubChem BioAssay (Tox21).
# A number with no mark means an inactive call. Records with an inconclusive call do not appear. Entries that show only a call come without a potency. Activity calls are given as the source filed them. Unless noted, calls come from the whole dose curve.
# Assays:
# [1] = Nuclear factor erythroid 2-related factor 2/antioxidant responsive element (Nrf2/ARE) small molecule agonists: qHTS cell viability counter screen in human keratinocytes (AID 1919968; active = well fitted curve in the direction sought with a large enough effect in the repeat runs; an effect the other way counts as inactive or inconclusive; note: nearly all actives have a fitted effect of over 55% in size)
# Outline: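 Cells of the KeratinoSens line were plated at 1,500 per well and left for 5 h before compound transfer from DMSO stocks. After a 23 h incubation (37 C, 5% CO2), CellTiter-Fluor was added. Signal was taken as fluorescence intensity 1 h later.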
# [2] = Nuclear factor erythroid 2-related factor 2/antioxidant responsive element (Nrf2/ARE) small molecule agonists: luciferase reporter gene qHTS assay in human keratinocytes (AID 1919969); note: nearly all actives have a fitted effect of over 35% in size; note: potency is the fitted concentration of half-maximal effect
# [3] = biological target: KiSS-1 receptor (Homo sapiens) (UniProt Q969F8); assay: Human kisspeptin (KISS1R) small molecule agonists, calcium flux assay in KISS1R-HEK293 cells (AID 1920064; active = well fitted curve in the direction sought with a large enough effect in the repeat runs; an effect the other way counts as inactive or inconclusive)
# Chain of KiSS-1 receptor (Homo sapiens) (Q969F8 whole entry, looked up): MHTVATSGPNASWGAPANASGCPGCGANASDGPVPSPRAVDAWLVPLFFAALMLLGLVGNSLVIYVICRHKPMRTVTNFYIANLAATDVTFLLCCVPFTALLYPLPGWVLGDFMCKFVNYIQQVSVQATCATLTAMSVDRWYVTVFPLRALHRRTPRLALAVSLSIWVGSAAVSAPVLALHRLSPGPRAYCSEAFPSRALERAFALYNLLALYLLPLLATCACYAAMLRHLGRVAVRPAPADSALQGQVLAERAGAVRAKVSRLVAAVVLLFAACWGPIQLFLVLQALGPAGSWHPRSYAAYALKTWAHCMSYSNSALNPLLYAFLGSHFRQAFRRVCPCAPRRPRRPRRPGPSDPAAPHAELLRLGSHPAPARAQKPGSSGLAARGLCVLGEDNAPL
# Outline: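 Cell line: HEK293, stable human KISS1R. Dye loading 1 h at 37 C after 18 h culture. Read: kinetic fluorescence, 480/540 nm, 3 min at 1 s intervals.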
# [4] = G protein-coupled receptor (GPCR) small molecule agonists, calcium flux assay: HEK293 wild type cell line counter screen (AID 1920065)
# Outline: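 Tox21 10K compounds, 15 concentrations each in triplicate, pin-transferred in DMSO onto dye-loaded cells; kinetic read at 480/540 nm for 3 min, 1 s intervals.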
# [5] = p53 small molecule agonists, cell-based qHTS assay with human liver microsomes (AID 1963577);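 note: p53 response element beta-lactamase reporter cells with liver microsomes plus NADPH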
# Outline: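 p53RE-bla cells; 5 h settle, 37 C/5% CO2; cpd + HLM 0.5 mg/mL + NADPH 0.5 mg/mL (final); 16 h 37 C; LiveBLAzer 2 h RT dark; fluorescence readout.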
# [6] = p53 small molecule agonists, cell-based qHTS assay with rat liver microsomes (AID 1963578)
# Outline: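 Rat liver microsome activation: microsomes 0.5 mg/mL, NADPH 0.5 mg/mL final; p53RE-bla cells, 16 h 37 C; LiveBLAzer readout, 2 h RT dark.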
# [7] = p53 small molecule agonists, cell-based qHTS assay with human liver microsomes: qHTS cell viability counter screen (AID 1963579); note: nearly all actives have a fitted effect of over 45% in size
# Outline: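 Luminescent CellTiter-Glo read-out, 30 min at room temperature, gauged cytotoxicity in p53RE-bla cells exposed 16 h at 37 C to DMSO-dissolved compounds with metabolic activation by human liver microsomes and NADPH, each 0.5 mg/mL final.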
# [8] = p53 small molecule agonists, cell-based qHTS assay with rat liver microsomes: qHTS cell viability counter screen (AID 1963580); note: nearly all actives have a fitted effect of over 45% in size
# Outline: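 Rat liver microsome (0.5 mg/mL final) and NADPH (0.5 mg/mL final) co-incubation with compounds for 16 h at 37 C on HCT-116 p53RE-bla cells; cytotoxicity taken from intracellular ATP luminescence.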
# [9] = p53 small molecule agonists, cell-based qHTS assay: qHTS cell viability counter screen (AID 1963581); note: nearly all actives have a fitted effect of over 45% in size
# Outline: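 ATP content measured by luminescence in HCT-116 p53RE-bla cells treated 16 h at 37 C, same wells as the reporter screen.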
# [10] = p53 small molecule agonists, cell-based qHTS assay (AID 1963582; active = well fitted activation curve with a large enough effect in the signal ratio in the repeat runs, not every such curve was filed as active; the % refers to the signal ratio)
# Outline: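 16 h compound exposure (37 C) of p53 response element–bla cells, preceded by 5 h recovery at 37 C/5% CO2; read-out via LiveBLAzer B/G FRET substrate, 2 h RT, fluorescence intensity.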
# [11] = biological target: 5-hydroxytryptamine receptor 2A (Homo sapiens) (UniProt P28223); assay: 5-hydroxytryptamine receptor 2A (HTR2A) small molecule agonists, cell-based qHTS assay (AID 1963587); note: nearly all actives have a fitted effect of over 30% in size
# Chain of 5-hydroxytryptamine receptor 2A (Homo sapiens) (P28223 whole entry, looked up): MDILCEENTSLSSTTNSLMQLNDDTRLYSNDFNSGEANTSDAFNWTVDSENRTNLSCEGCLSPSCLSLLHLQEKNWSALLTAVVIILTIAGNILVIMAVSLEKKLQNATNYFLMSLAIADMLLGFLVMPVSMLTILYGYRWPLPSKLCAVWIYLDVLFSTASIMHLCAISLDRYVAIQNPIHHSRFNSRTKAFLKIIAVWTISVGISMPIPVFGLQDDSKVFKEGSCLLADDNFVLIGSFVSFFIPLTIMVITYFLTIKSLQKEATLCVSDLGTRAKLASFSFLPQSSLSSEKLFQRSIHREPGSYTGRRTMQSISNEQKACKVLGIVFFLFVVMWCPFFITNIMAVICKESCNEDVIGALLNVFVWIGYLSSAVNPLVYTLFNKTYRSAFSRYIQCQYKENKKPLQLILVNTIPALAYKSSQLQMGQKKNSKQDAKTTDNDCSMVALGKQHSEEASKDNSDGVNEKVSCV
# Outline: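 Kinetic calcium-flux fluorescence (2 min, 1 sec intervals) after compound addition in agonist mode. HTR2A-CHO cells were cultured 18 h, then dye-loaded 1 h at 37 C.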
# [12] = biological target: Muscarinic acetylcholine receptor M1 (Homo sapiens) (UniProt P11229); assay: Cholinergic receptor muscarinic 1 (CHRM1) small molecule antagonists, cell-based qHTS assay (AID 1963588); note: nearly all actives have a fitted effect of over 40% in size
# Chain of Muscarinic acetylcholine receptor M1 (Homo sapiens) (P11229 whole entry, looked up): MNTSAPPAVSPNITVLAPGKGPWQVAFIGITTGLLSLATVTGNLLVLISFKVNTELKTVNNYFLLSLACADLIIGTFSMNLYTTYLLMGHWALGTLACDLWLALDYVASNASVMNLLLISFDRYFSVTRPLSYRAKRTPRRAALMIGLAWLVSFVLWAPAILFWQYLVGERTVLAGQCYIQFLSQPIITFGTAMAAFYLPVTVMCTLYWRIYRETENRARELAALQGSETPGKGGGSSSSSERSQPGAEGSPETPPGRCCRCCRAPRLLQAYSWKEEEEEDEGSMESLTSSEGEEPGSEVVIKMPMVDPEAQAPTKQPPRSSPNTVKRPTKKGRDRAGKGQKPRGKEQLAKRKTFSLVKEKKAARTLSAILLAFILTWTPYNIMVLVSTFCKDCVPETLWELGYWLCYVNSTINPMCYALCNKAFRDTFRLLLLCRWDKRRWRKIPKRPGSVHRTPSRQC
# Outline: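 Compounds were tested at 15 concentrations in three independent runs. Dye-loaded CHRM1-CHO cells were exposed 5 min at room temperature before stimulation by acetylcholine added at 50nM. Intracellular calcium was read kinetically on FDSS for 3 min.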
# [13] = cAMP Responsive Elements (CRE) small molecule agonists, cell-based qHTS assay (AID 1963590)
# Outline: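 HEK 293T cells stably bearing CRE-bla were plated at 2,000 cells per well and rested 18 h. Compounds, positive controls or DMSO were added for 3 h at 37 C. LiveBLAzer B/G substrate was then loaded for 2 h at room temperature.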
# [14] = cAMP Responsive Elements (CRE) small molecule antagonists, cell-based qHTS assay (AID 1963591; active = well fitted inhibition curve with a large enough effect in the signal ratio in the repeat runs, not every such curve was filed as active; the % refers to the signal ratio)
# Outline: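 First, CRE-bla HEK293T cells settled 18 h at 37 C. Next, compound and 0.25 uM final NKH477 were applied for 3 h. Last, LiveBLAzer B/G substrate was loaded for 2 h at room temperature.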
# [15] = biological target: Beta-2 adrenergic receptor (Homo sapiens) (UniProt P07550); assay: Adrenergic beta2 receptor (ADRB2) small molecule antagonists, cell-based qHTS assay (AID 1963592); note: series mostly up to about 92 µM; nearly all actives have a fitted effect of over 50% in size
# Chain of Beta-2 adrenergic receptor (Homo sapiens) (P07550 whole entry, looked up): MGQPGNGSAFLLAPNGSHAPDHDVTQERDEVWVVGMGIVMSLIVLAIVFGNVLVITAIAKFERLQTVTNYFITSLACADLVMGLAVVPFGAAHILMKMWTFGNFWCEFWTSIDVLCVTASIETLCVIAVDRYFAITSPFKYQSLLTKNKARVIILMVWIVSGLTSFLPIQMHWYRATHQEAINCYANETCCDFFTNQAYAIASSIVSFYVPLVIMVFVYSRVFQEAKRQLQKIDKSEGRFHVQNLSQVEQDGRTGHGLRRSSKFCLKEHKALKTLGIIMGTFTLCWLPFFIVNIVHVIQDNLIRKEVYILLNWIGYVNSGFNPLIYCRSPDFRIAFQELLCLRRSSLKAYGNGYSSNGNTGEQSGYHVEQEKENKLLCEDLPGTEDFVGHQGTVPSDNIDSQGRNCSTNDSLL
# Outline: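 Assay format: CHO-ADRB2 cells, 18-20hr seeding at 37C/5% CO2, then compound plus 1nM isoproterenol agonist mix for 0.5hr RT. Homogeneous time-resolved fluorescence cAMP detection after 1hr, expressed as 665/615 nm ratio.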
# [16] = biological target: D(2) dopamine receptor (Homo sapiens) (UniProt P14416); assay: Dopamine D2 receptor (DRD2) small molecule agonists, cell-based qHTS assay (AID 1963594); note: nearly all actives have a fitted effect of over 35% in size
# Chain of D(2) dopamine receptor (Homo sapiens) (P14416 whole entry, looked up): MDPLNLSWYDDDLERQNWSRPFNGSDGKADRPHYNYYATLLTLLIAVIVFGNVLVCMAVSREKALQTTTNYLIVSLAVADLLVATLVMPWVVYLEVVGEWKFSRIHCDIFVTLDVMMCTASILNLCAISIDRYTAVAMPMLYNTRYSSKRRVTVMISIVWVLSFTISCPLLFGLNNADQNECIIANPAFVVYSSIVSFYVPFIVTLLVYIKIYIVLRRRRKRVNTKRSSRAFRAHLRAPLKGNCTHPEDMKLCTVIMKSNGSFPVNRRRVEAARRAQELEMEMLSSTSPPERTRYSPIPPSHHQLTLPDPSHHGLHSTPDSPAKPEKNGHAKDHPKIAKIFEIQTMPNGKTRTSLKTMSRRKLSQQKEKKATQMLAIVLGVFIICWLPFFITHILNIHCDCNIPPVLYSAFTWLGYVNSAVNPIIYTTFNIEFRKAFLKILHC
# Outline: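 cAMP accumulation in DRD2-HEK293 cells measured by HTRF after 1 h detection; compounds added 10 min before NKH477 (200nM […]) forskolin-analogue stimulation, 30 min at room temperature, with Ro20-1724 present at 0.1 mM final.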
# [17] = biological target: D(2) dopamine receptor (Homo sapiens) (UniProt P14416); assay: Dopamine D2 receptor (DRD2) small molecule antagonists, cell-based qHTS assay (AID 1963595; active = well fitted inhibition curve with a large enough effect in the signal ratio in the repeat runs, with a control signal flat; the % refers to the signal ratio)
# Outline: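 Antagonist mode in DRD2-HEK293 cells: after compound addition with 0.1 mM Ro20-1724, cells received quinpirole (12 nM) and NKH477 (200 nM) for 30 min at room temperature; HTRF cAMP read after 1 h detection.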
# [18] = biological target: 5-hydroxytryptamine receptor 2A (Homo sapiens) (UniProt P28223); assay: 5-hydroxytryptamine receptor 2A (HTR2A) small molecule antagonists, cell-based qHTS assay (AID 1963586); note: nearly all actives have a fitted effect of over 45% in size
# Outline: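 CHO cells stably expressing human HTR2A were plated for 18 h at 37 C, then loaded with calcium dye for 1 h. Compounds were preincubated 5 min at room temperature before DOI (4 nM solution) was added. Kinetic fluorescence was read for 3 min.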
# [19] = biological target: Beta-2 adrenergic receptor (Homo sapiens) (UniProt P07550); assay: Adrenergic beta2 receptor (ADRB2) small molecule agonists, cell-based qHTS assay (AID 1963593);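 note: CHO cells stably overexpressing human ADRB2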
# Outline: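 CHO cells stably over-expressing ADRB2 were plated overnight at 37C, then dosed with compounds plus a stimulation mix containing 100uM IBMX and 25uM Ro-20-1724 for 0.5hr at room temperature. cAMP was measured by HTRF competition, 1hr.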
# [20] = biological target: Muscarinic acetylcholine receptor M1 (Homo sapiens) (UniProt P11229); assay: Cholinergic receptor muscarinic 1 (CHRM1) small molecule agonists, cell-based qHTS assay (AID 1963589); note: nearly all actives have a fitted effect of over 35% in size
# Outline: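 Homogeneous fluorescence calcium flux, agonist mode. Human M1-expressing CHO cells; compound dosed at 15 concentrations, three independent runs; signal sampled every 1 sec.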
Structure (SMILES),Potency [1],Potency [2],outcome [3],outcome [4],Potency [5],Potency [6],Potency [7],Potency [8],Potency [9],Potency [10],Potency [11],Potency [12],Potency [13],Potency [14],Potency [15],Potency [16],Potency [17],Potency [18],Potency [19],Potency [20]
C=CCSCC1Nc2cc(Cl)c(S(N)(=O)=O)cc2S(=O)(=O)N1 (stereo not drawn),inactive,inactive,inactive,inactive,inactive,inactive,inactive,inactive,inactive,inactive,inactive,inactive,inactive,inactive,inactive,inactive,inactive,–,–,–
C=CCOC(=O)/C=C\C(=O)OCC=C,inactive,24.8 µM (active),inactive,inactive,inactive,inactive,–,inactive,inactive,inactive,inactive,inactive,–,–,inactive,inactive,inactive,inactive,inactive,–
C[C@H](CCC(=O)O)[C@H]1CC[C@H]2[C@@H]3[C@H](O)C[C@@H]4C[C@H](O)CC[C@]4(C)[C@H]3C[C@H](O)[C@]12C,inactive,inactive,inactive,inactive,inactive,inactive,inactive,–,inactive,inactive,–,–,inactive,inactive,inactive,inactive,inactive,–,–,–
Cc1cccc(C)c1NC(=O)CN1CCCC1,inactive,inactive,inactive,inactive,inactive,inactive,inactive,–,inactive,inactive,inactive,inactive,inactive,inactive,inactive,–,inactive,–,–,inactive
CCOC(=O)C(Br)c1ccccc1 (stereo not drawn),inactive,inactive,inactive,inactive,inactive,inactive,inactive,inactive,–,inactive,inactive,inactive,inactive,–,inactive,inactive,inactive,inactive,inactive,inactive
C=CC(=O)OCCCl,inactive,inactive,inactive,inactive,inactive,inactive,inactive,–,inactive,inactive,inactive,–,inactive,inactive,–,inactive,inactive,inactive,–,inactive
Cc1cc(NC(=O)C2=C(O)c3ccccc3S(=O)(=O)N2C)no1,inactive,inactive,inactive,inactive,inactive,inactive,inactive,–,inactive,–,inactive,inactive,inactive,inactive,inactive,inactive,–,–,inactive,inactive
